Results filed as inconclusive are left out. Active and inactive are the calls of the source. Unless noted, calls follow the shape of the full dose curve.
How the values were obtained:
[1] = qHTS for Inhibitors of the Functional Ribonucleoprotein Complex (vRNP) of Lassa (LASV) Arenavirus: LASV Primary Screen - GLuc reporter signal (AID 1347082; calls by dose curve; tested in HEK293 reporter line; also: nearly all actives have a fitted effect of over 60% in size); details: LASV minigenome vRNP, Gaussia luciferase reporter; series mostly up to 57.5 µM
[2] = qHTS for Inhibitors of the Functional Ribonucleoprotein Complex (vRNP) of Lassa (LASV) Arenavirus: Viability assay - alamar blue signal for LASV Primary Screen (AID 1347083; calls by dose curve; tested in HEK293 reporter line; also: nearly all actives have a fitted effect of over 80% in size); details: cell viability, alamar blue fluorescence (LASV minigenome counter-screen); series mostly up to 57.5 µM
[3] = qHTS for Inhibitors of the Functional Ribonucleoprotein Complex (vRNP) of Lymphocytic Choriomeningitis Arenaviruses (LCMV): Viability assay - alamar blue signal for LCMV Primary Screen (AID 1347085; calls by dose curve; tested in HEK293 reporter line; also: nearly all actives have a fitted effect of over 80% in size); details: alamar blue viability counter-screen, LCMV vRNP screen cells; series mostly up to 57.5 µM
[4] = molecular target: Nucleoprotein (Lymphocytic choriomeningitis virus (strain Armstrong)) (UniProt P09992); test: qHTS for Inhibitors of the Functional Ribonucleoprotein Complex (vRNP) of Lymphocytic Choriomeningitis Arenaviruses (LCMV): LCMV Primary Screen - GLuc reporter signal (AID 1347086); details: LCMV minigenome vRNP cell assay, Gaussia luciferase reporter; series mostly up to 57.5 µM; also: nearly all actives have a fitted effect of over 70% in size
Sequence of Nucleoprotein (Lymphocytic choriomeningitis virus (strain Armstrong)) (P09992 whole entry, looked up): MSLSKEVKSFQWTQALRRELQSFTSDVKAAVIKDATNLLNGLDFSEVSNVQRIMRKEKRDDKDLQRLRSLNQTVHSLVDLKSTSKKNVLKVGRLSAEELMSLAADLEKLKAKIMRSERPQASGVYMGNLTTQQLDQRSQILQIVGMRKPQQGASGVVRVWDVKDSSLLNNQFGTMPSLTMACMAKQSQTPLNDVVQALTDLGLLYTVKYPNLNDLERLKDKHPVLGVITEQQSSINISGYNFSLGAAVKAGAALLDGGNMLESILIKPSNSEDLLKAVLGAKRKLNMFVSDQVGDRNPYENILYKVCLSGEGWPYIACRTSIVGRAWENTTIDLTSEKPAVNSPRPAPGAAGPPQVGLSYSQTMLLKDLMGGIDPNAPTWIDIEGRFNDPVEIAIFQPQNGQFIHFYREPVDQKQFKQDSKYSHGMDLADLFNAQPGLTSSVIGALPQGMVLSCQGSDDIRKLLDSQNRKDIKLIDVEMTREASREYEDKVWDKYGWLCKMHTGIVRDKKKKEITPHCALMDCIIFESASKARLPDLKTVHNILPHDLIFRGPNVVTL
% is scaled to controls: 0 for no effect and ±100 for the full control effect.

CN1CCC(N(Cc2cccs2)c2ccccc2)CC1
inactive: Potency [1] | Potency [2] | Potency [3] | Potency [4]

CCOC(=O)n1ccn(C)c1=S
inactive: Potency [1] | Potency [2] | Potency [3] | Potency [4]

CCN1CCCC(OC(=O)C(c2ccccc2)c2ccccc2)C1 (stereo not given)
inactive: Potency [1] | Potency [2] | Potency [3] | Potency [4]

CC(C)OC(=O)C(C(=O)OC(C)C)=C1SC=CS1
inactive: Potency [1] | Potency [2] | Potency [3] | Potency [4]

NS(=O)(=O)c1ccc(N2CCCCS2(=O)=O)cc1
inactive: Potency [1] | Potency [2] | Potency [3] | Potency [4]

CCOc1ccc(NC(C)=O)cc1
inactive: Potency [1] | Potency [2] | Potency [3] | Potency [4]

Oc1ccc(CCNCCCCCCNCCc2ccccc2)cc1O
inactive: Potency [1] | Potency [2] | Potency [3] | Potency [4]

CC(C)C(=O)OCc1cccc(OC(=O)[C@@H]2N3C(=O)[C@@H](NC(=O)Cc4ccccc4)[C@H]3SC2(C)C)c1
inactive: Potency [1] | Potency [2] | Potency [3] | Potency [4]

CCN(CCCc1ccccc1)CCCc1ccccc1
inactive: Potency [1] | Potency [2] | Potency [3] | Potency [4]

CC(CC1c2ccccc2CCc2ccccc21)CN(C)C (stereo not given)
inactive: Potency [1] | Potency [2] | Potency [3] | Potency [4]

CC[C@H](NC(C)C)[C@H](O)c1ccc(O)c2[nH]c(=O)ccc12
inactive: Potency [1] | Potency [2] | Potency [3] | Potency [4]

NC(=O)CC[C@@H](N)C(=O)O
inactive: Potency [1] | Potency [2] | Potency [3] | Potency [4]

C=C(C)C(=O)OCC(O)CO (stereo not given)
inactive: Potency [1] | Potency [2] | Potency [3] | Potency [4]

CN(C)[C@@H]1C(=O)C(C(=O)NCN2CCCC2)=C(O)[C@@]2(O)C(=O)C3=C(O)c4c(O)cccc4[C@@](C)(O)C3C[C@@H]12 (stereo not given in full)
inactive: Potency [1] | Potency [2] | Potency [3] | Potency [4]

Cc1cccc(N(C)C(=S)Oc2ccc3ccccc3c2)c1
inactive: Potency [1] | Potency [2] | Potency [3] | Potency [4]

CC(C)C[C@@H](N)C(=O)O
inactive: Potency [1] | Potency [2] | Potency [3] | Potency [4]

C[C@]12CC[C@@H]3c4ccc(O)cc4CC[C@H]3[C@@H]1CC[C@@H]2OC(=O)CCC1CCCC1
inactive: Potency [1] | Potency [2] | Potency [3] | Potency [4]

CCCCCOc1ccccc1/C(=C\SC)n1ccnc1
inactive: Potency [1] | Potency [2] | Potency [3] | Potency [4]

N[C@@H](Cc1c[nH]c2ccc(O)cc12)C(=O)O
inactive: Potency [1] | Potency [2] | Potency [3] | Potency [4]

CCCC(C(=O)OCCN(CC)CC)(c1ccccc1)c1ccccc1
inactive: Potency [1] | Potency [2] | Potency [3] | Potency [4]

CCN[C@@H]1C[C@H](N)[C@@H](OC2OC(CN)=CCC2N)[C@H](O)[C@H]1O[C@H]1OC[C@](C)(O)[C@H](NC)[C@H]1O (stereo not given in full)
inactive: activity change, negative = inhibition [1] -2.08% [at 0.757 µM] | activity change, negative = reduced viability [2] -5.5% [at 0.757 µM] | activity change, negative = lower viability [3] 0.253% [at 0.757 µM] | activity change, negative = inhibition [4] 10% [at 0.757 µM]

C#C[C@]1(OC(C)=O)CC[C@H]2[C@@H]3CCC4=C/C(=N/O)CC[C@@H]4[C@H]3CC[C@@]21CC
inactive: Potency [1] | Potency [2] | Potency [3] | Potency [4]

NC(N)=N/N=C/c1c(Cl)cccc1Cl
inactive: Potency [1] | Potency [2] | Potency [3] | Potency [4]

CCOc1ccc(C(=O)OCCN(CC)CC)cc1
inactive: Potency [1] | Potency [2] | Potency [3] | Potency [4]

NC(=O)Cc1cccc(C(=O)c2ccccc2)c1N
inactive: Potency [1] | Potency [2] | Potency [3] | Potency [4]

CC(C)NCC(O)COc1ccc(COCCOC(C)C)cc1 (stereo not given)
inactive: Potency [1] | Potency [2] | Potency [3] | Potency [4]

N[C@H](C(=O)O)[C@@H](O)c1ccc(O)c(O)c1
inactive: Potency [1] | Potency [2] | Potency [3] | Potency [4]

CC(C)Cn1cnc2c1c(=O)n(C)c(=O)n2C
inactive: Potency [1] | Potency [2] | Potency [3] | Potency [4]

CC[N+]1(CC)CCC(=C(c2ccccc2)c2ccccc2)C1C (stereo not given)
inactive: Potency [1] | Potency [2] | Potency [3] | Potency [4]

COC(=O)c1cc(S(N)(=O)=O)ccc1OC
inactive: Potency [1] | Potency [2] | Potency [3] | Potency [4]

Cn1c(=O)c2c(ncn2C)n(C)c1=O
inactive: Potency [1] | Potency [2] | Potency [3] | Potency [4]

CCCCCCCCCCCCOS(=O)(=O)O
inactive: Potency [1] | Potency [2] | Potency [3] | Potency [4]

CCCCCCCCCCOCC(O)CN (stereo not given)
inactive: Potency [1] | Potency [2] | Potency [3] | Potency [4]

COc1ccc2cc1Oc1ccc(cc1)C[C@H]1c3c(cc4c(c3Oc3cc5c(cc3OC)CCN(C)[C@@H]5C2)OCO4)CCN1C
inactive: Potency [1] | Potency [2] | Potency [3] | Potency [4]
